Compound activity (PubChem BioAssay)
Only a selection was taken, and hits are over-represented in it overall.
GRP78 ERSR act: induces the endoplasmic reticulum stress response in human glioma cells. U87-MG GRP78 promoter luciferase reporter, 16 h. Potency, µM, for inactives: at the top dose activation, hits mostly activators. 420,000 compounds, 0.02% hits. AID 602332; further: series mostly up to about 76 µM; % of control where 0% means no effect; nearly all actives have a fitted effect of over 35% in size
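ERSR induction read as luciferase luminescence (Bright-Glo, 10 min at room temperature) in stably transfected human U87-MG glioma cells exposed to compounds for 16 h, using GRP78 as sensor.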
Sfp inh: blocks B. subtilis Sfp PPTase activity | Potency, µM, for the others: largest response in the series, negative = inhibition, usual class: inhibitors | Biochemical Sfp PPTase activity, qHTS | AID 1490 | Q9F4F7 | 310,000 compounds, 3.5% hits;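 further: the enzyme is Sfp with the accession as filed and its product quenches rhodamine fluorescence; 0% = enzyme reaction without inhibitor and -100% = no enzyme wells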
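Sfp 15 nM + cpd, 15 min RT; start w/ rhodamine-CoA 5 uM, BHQ-2-YbbR 12.5 uM (final); 50 mM Hepes pH 7.6, 10 mM MgCl2, 0.01% NP-40, 0.01% BSA; read 525/598 nm at 0 and 30 min.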
G9a inh: G9a (human) methyltransferase inhibition; 350,000 compounds, 8.8% hits; Q96KQ7; G9a H3K9 monomethylation, AlphaScreen, 2 h; Potency, µM (titrated, usually from 102 µM), inactives show at the highest dose activity, negative = inhibition, hits mostly inhibitors; AID 504332; further: on the % scale 0 is the no-effect control and ±100 the full control effect; nearly all actives have a fitted effect of over 75% in size
Target sequence (Q96KQ7 913-1193 limits assumed): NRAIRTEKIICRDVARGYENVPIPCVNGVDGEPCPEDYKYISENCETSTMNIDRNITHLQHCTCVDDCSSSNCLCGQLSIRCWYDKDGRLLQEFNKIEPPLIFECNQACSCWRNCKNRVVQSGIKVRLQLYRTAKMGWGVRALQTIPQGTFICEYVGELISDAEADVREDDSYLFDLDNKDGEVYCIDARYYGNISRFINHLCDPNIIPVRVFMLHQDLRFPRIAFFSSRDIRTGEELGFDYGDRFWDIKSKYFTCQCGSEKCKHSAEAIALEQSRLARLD
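Readings reflect AlphaScreen signal from monomethyl-H3K9 antibody detection. HMT at 20 nM; substrate b-H3K9 500 nM; cofactor SAM 20 uM; 2 h RT reaction; compounds tested as titrations in qHTS with 15 min preincubation.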
VDR inhibitor: blocks the human vitamin D receptor; P11473; VDR-SRC2-3 peptide fluorescence polarization, 2 h; Potency, µM, for the others: max response, negative = inhibition, hits mostly inhibitors; 400,000 compounds, 0.93% hits; AID 504847; further: on the % scale 0 is the no-effect control and ±100 the full control effect
Target sequence (P11473 whole entry, looked up): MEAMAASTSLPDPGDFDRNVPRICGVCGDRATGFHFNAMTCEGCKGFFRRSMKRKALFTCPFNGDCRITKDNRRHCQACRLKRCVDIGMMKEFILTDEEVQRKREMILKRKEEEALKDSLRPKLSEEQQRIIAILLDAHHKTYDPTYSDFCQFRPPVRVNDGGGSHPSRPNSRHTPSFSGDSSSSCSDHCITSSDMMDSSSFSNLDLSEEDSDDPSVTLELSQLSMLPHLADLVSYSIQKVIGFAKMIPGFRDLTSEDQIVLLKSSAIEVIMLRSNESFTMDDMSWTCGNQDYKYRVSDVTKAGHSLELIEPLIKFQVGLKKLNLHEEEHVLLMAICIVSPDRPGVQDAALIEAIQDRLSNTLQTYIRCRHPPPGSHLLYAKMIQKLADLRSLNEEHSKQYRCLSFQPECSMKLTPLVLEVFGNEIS
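Inhibition of the VDR/SRC2-3 peptide interaction is quantified by fluorescence polarization. Compounds (23 nl, pintool) incubate with the reagents for 2 hours at ambient room temperature.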
12-LOX inh: ALOX12 (human) lipoxygenase inhibition; P18054; AID 1671190; Potency, µM (doses to about 108 µM), for inactives: top-dose activity change, negative = inhibition, actives largely listed as inhibitors; 580,000 compounds, 1.1% hits; purified 12hLO, xylenol orange hydroperoxide absorbance; further: on the % scale 0 is the no-effect control and ±100 the full control effect
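Purified human 12hLO (150 nM final) in 25 mM Hepes, 0.01% Triton X-100, pH 7.0 was preincubated 15 min at room temperature with compound. Then 40 uM arachidonic acid was added, 30 min. Hydroperoxide was read by Fe-XO absorbance ratio 573/405 nm.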
An asterisk follows results filed as active; ! = repeats disagree; [ ] = dose if it differs, or a comment. The call rests on the fitted dose curve; in most records, active means well fitted curve in the direction sought with a large enough effect; inconclusive means small, poorly fitted or top-dose-only effect, or another doubt; inactive means no such curve, though single readings can be large; an effect the other way counts as inactive or inconclusive. Potency means the concentration at half of the fitted maximal effect.

How did O=C(O)Cc1ccc(-n2cccc2)cc1 do in these assays?
GRP78 ERSR act: -6%; Sfp inh: 8%; G9a inh: 20µM*; VDR inhibitor: 7%; 12-LOX inh: -13%

What do the screens show for `Cc1ccc(N2C(=O)CS/C2=C(\C(Cl)=C(Cl)Cl)[N+](=O)[O-])cc1`?
GRP78 ERSR act: -3%; Sfp inh: -28%; G9a inh: 20µM*; VDR inhibitor: 98%; 12-LOX inh: inconclusive

How did CC(=O)N1CCN(c2ccc(NS(=O)(=O)c3ccc(C)cc3)cc2)CC1 do in these assays?
GRP78 ERSR act: -5%; Sfp inh: 8%; G9a inh: 45µM*; VDR inhibitor: 4%; 12-LOX inh: inconclusive

What do the screens show for `COc1cccc(-c2noc(CC3CCN(C(=O)c4ccc(OC)c(OC)c4)CC3)n2)c1`?
12-LOX inh: 51%

Results for COc1ccc(NC(=O)CCC(=O)Nc2nnc(C3CCCCC3)s2)c(OC)c1 ?
GRP78 ERSR act: -2%; Sfp inh: inconclusive; G9a inh: 71µM*; VDR inhibitor: 2%; 12-LOX inh: -1%

Results for O=C(NCCN1CCC(n2c(=O)[nH]c3ccccc32)CC1)c1ccc(Cl)c(Cl)c1 ?
12-LOX inh: 32µM*

What do the screens show for `CC(=O)Nc1ccc(NS(=O)(=O)c2ccccc2)c2ccccc12`?
GRP78 ERSR act: -1%; Sfp inh: -7%; G9a inh: 9%; VDR inhibitor: -1%; 12-LOX inh: 0%

What do the screens show for `Cc1ccc(Cn2nc(C)c3cc(C(=O)N4CCN(CC(=O)N(C)C)CC4)sc32)cc1`?
12-LOX inh: -15%

What do the screens show for `Cc1ccc(N2C(=O)CS(=O)C(c3ccccc3)C2=O)cc1C` (stereo not drawn)?
GRP78 ERSR act: 1%; Sfp inh: 3.2µM*; G9a inh: 1µM*; VDR inhibitor: inconclusive; 12-LOX inh: 22µM*

Results for COc1ccc(-c2c(C#N)c(N)nc3c2CN(C)CC3)c(OC)c1 ?
12-LOX inh: -29%

How did COC(=O)CN1C(=O)[C@H]2[C@@H](c3ccc(C)o3)N3C(=O)CN(Cc4ccccc4)C(=O)[C@@]3(C)[C@H]2C1=O do in these assays?
GRP78 ERSR act: -1%; Sfp inh: 45µM*; G9a inh: 45µM*; VDR inhibitor: -13%; 12-LOX inh: -1%

What do the screens show for `Cc1ccc(S(=O)(=O)CCC(=O)N2CCN(c3ccc([N+](=O)[O-])cc3)CC2)cc1`?
GRP78 ERSR act: -4%; Sfp inh: -4%; G9a inh: 21%[59 µM]; VDR inhibitor: 25µM*; 12-LOX inh: -17%

Results for Cc1ccc(C)c(CN2CCCNC2=O)c1 ?
GRP78 ERSR act: -5%; Sfp inh: 50µM*; G9a inh: 45µM*; VDR inhibitor: 1%; 12-LOX inh: 0%

How did O=C(O)c1c2c(nc3ccccc13)/C(=C/c1cccc([N+](=O)[O-])c1)CCC2 do in these assays?
GRP78 ERSR act: 3%; Sfp inh: 10%; G9a inh: 0%; VDR inhibitor: -7%; 12-LOX inh: 40µM*

Results for COc1cccc(OCC(O)CN2CCN(CCN3C(=O)c4cccc5cccc(c45)C3=O)CC2)c1 (stereo not drawn) ?
GRP78 ERSR act: -8%; Sfp inh: 10%; G9a inh: 50µM*; VDR inhibitor: 1%; 12-LOX inh: inconclusive

Results for O=C(c1ccccc1)c1nc2c(n1O)CCCCC2 ?
GRP78 ERSR act: 1%; Sfp inh: 3%; G9a inh: 56µM*; VDR inhibitor: 12%; 12-LOX inh: -18%

Results for C=CCC1(CO)CCCN(CCOc2ccc(C)cc2Cl)C1 (stereo not drawn) ?
12-LOX inh: 15%

Results for COC(=O)c1cc(S(=O)(=O)N(C)CC(=O)Nc2ccc(Cl)cc2C)cn1C ?
12-LOX inh: -7%

How did Cc1ccccc1Nc1nnc(-c2ccc(C)c(S(=O)(=O)NCCO)c2)c2ccccc12 do in these assays?
12-LOX inh: 3%

Results for CCc1nnc(NC(=O)c2ccc(NC(=O)C(C)C)cc2)s1 ?
GRP78 ERSR act: -1%; Sfp inh: 6%; G9a inh: 56µM*; VDR inhibitor: -11%; 12-LOX inh: inconclusive

Results for Cc1ccc(-c2cc(C(=O)NCc3ccco3)c3cccc(C)c3n2)cc1 ?
12-LOX inh: -29%

How did O=C(O)c1ccc2c(c1)OCO2 do in these assays?
GRP78 ERSR act: -4%; Sfp inh: 10%; VDR inhibitor: -3%

How did COc1cc(C(=O)Nc2sc3ccccc3c(=O)c2-c2ccccc2)cc(OC)c1OC do in these assays?
12-LOX inh: -12%

How did CCC(=O)N1CCC(C(=O)O)CC1 do in these assays?
12-LOX inh: 2%

Results for CC(C)C(=O)Nc1nc2c(s1)C(=O)CC(C)(C)C2 ?
12-LOX inh: 8%

Results for NS(=O)(=O)c1ccc(CNC(=S)Nc2ccc(F)c(Cl)c2)cc1 ?
GRP78 ERSR act: -4%; Sfp inh: -12%; G9a inh: -19%; VDR inhibitor: 13%; 12-LOX inh: inconclusive

How did Cc1cc(=O)n(CC(=O)Nc2cccc(C(F)(F)F)c2)c(N2CCN(c3ccccc3)CC2)n1 do in these assays?
12-LOX inh: 6%

How did CN(C)CCCN(C(=O)c1ccc2c(c1)OCCO2)c1nc2cc3c(cc2s1)OCO3 do in these assays?
GRP78 ERSR act: -2%; Sfp inh: 10%; VDR inhibitor: -12%; 12-LOX inh: -29%

How did COc1ccc(NC2C[C@H]3CCCC(=O)N4CC[C@@H](C2)[C@@H]34)cc1 (stereo partly drawn) do in these assays?
GRP78 ERSR act: 50µM*; Sfp inh: -8%; G9a inh: 40µM*; VDR inhibitor: -11%

What do the screens show for `Cc1nnc(SCc2ccc(Cl)cc2)nc1/C=C/N(C)C`?
GRP78 ERSR act: 0%; Sfp inh: -12%; G9a inh: inconclusive; VDR inhibitor: -7%; 12-LOX inh: 40µM*

What do the screens show for `O=C(CCN1CCN(CCO)CC1)Nc1ccc(C2CCCC2)cc1`?
GRP78 ERSR act: -1%; Sfp inh: -6%; G9a inh: inconclusive; VDR inhibitor: -17%; 12-LOX inh: 45µM*

Results for CCCCOc1ccc(C(=O)NN2CCOCC2)cc1 ?
GRP78 ERSR act: -1%; VDR inhibitor: 5%; 12-LOX inh: 5%
